Screening data (PubChem BioAssay)
In the library only some 6.2% were active in any assay of this set; here they are far more common.
SUMO Mot1 rescue: blocks SUMOylation pathway, rescuing yeast Mot1-301 growth | S. cerevisiae Mot1-301 growth rescue, ATP luminescence, 38.5C; percent above DMSO median, 100 means doubled | growth rescue, % at 18.8 µM | hit rate 1% among 320,000;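 active = every valid replicate shows activation above 250% relative to neutral control wells; inactive = the rest, any valid replicate at or below 250%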;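 note: OY570 slx delta 5 strain wells were the positive control but not used for scaling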
H9c2 protect: modulators protecting cardiomyocytes from myocardial damage; H9c2 cardiomyocytes, H2O2 injury protection, ATPLite, 2 h; protection from H2O2 cell death, % at 20 µM; hit rate 0.63% among 360,000;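 active = compounds giving at least 50% protection of heart cells from peroxide-induced death in the single-dose screen, raw or plate-pattern-corrected value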;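 note: 0% = DMSO wells with peroxide and 100% = DMSO wells without peroxide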
NR3A LBD binder: modulates the human NR3A ligand-binding domain; NR3A LBD differential scanning fluorimetry, Tm shift; 0% = protein alone, 100% = glycine-bound protein; Tm shift relative to glycine control, % at 25 µM; hit rate 2.5% among 340,000;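 active = melting temperature shift of at least 10% of the positive control shift, at one fixed dose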
AHR activator: activators of human aryl hydrocarbon receptor | P35869 | AHR-responsive luciferase reporter cells, luminescence | activation, % at 5 µM | hit rate 2.5% among 320,000; in the data active = activation above about 47%;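 note: 0% = vehicle wells and 100% = reference agonist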
NTR1 ag: agonists of human neurotensin receptor NTR1 | P30989 | NTR1-U2OS beta-arrestin-GFP spot imaging, agonist mode | hit rate 0.17% among 330,000 | AID 493036 | activation, % at 20 µM;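 active = activation at or above 40% of the spot to cytoplasm intensity ratio, with at least 20 cells analyzed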;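 note: 0% = DMSO without peptide and 100% = 100 nM NTR1 peptide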
Target sequence (P30989 whole entry, looked up): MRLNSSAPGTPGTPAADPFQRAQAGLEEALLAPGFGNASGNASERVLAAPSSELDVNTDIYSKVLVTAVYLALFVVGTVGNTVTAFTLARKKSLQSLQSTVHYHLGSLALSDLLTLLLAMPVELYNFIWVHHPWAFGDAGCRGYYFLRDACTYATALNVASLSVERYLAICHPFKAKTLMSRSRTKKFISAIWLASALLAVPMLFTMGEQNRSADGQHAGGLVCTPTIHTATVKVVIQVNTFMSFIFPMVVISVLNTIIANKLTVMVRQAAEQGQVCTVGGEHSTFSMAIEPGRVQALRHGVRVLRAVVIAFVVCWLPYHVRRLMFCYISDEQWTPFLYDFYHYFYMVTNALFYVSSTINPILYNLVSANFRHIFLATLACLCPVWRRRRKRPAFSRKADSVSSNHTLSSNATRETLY
AI-2 QS modul: Vibrio harveyi AI-2 quorum sensing modulation; Vibrio harveyi JMH597 AI-2 luminescence/OD600 ratio, 9 h; active compounds read low; strain lacks LuxN and CqsS sensors; 0 = neutral-control median; activity change, % at 7.5 µM; hit rate 0.4% among 300,000; in the data active = activity change below about -75%, passing the limit was not always enough;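 note: luminescence divided by OD600 gain over 9 h not by final OD600 alone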
* = called active by the depositor; / = no result shown.

SMILES	SUMO Mot1 rescue	H9c2 protect	NR3A LBD binder	AHR activator	NTR1 ag	AI-2 QS modul
CCOC(=O)C1C(=O)NC(C(=O)OCC)(C(=O)OCC)C1C(C)CC (stereo not drawn)	/	8	2	/	/	/
OC1(c2cccc(C(F)(F)F)c2)CCN(c2ncnc3c2[nH]c2ccccc23)CC1	-14	-24	3	54*	37	23
CCOc1ccc(CC(=O)NNC(=S)Nc2ccccc2)cc1Br	2	-6	13*	6	1	20
COc1cc(NC(=O)c2ccc(Cl)cc2)c(OC)cc1NC(=O)CN1CCOCC1	3	18	0	48*	1	5
CCOC(=O)c1cnc(-n2nc(C)cc2C)nc1NC1CCCC1	276	-7	-4	-2	10	21
O=C(NC12CC3CC(CC(C3)C1)C2)c1c(Cl)cccc1Cl	-33	2	2	-1	1	-10
N#CC1=C(N)Oc2c(oc(CO)cc2=O)C1c1ccsc1 (stereo not drawn)	24	-2	0	6	1	20
Cc1nc(-c2ccncc2)sc1C(=O)Nc1ccc(Cl)cc1	18	1	-4	65*	1	26
O=C(CC1SC(=NCCc2ccccc2)N(/N=C/c2cccs2)C1=O)Nc1ccc(Cl)cc1 (stereo not drawn)	1	-1	21*	3	16	8
COCCn1c(N)c(N(Cc2ccccc2)C(=O)COc2ccccc2F)c(=O)[nH]c1=O	-1	5	1	-1	0	/
CCCCn1c(N)c(N(CCC(C)C)C(=O)C2CCCN(C(=O)c3ccc(Cl)cc3)C2)c(=O)[nH]c1=O (stereo not drawn)	-15	-1	1	-2	1	17
CC1=CN(S(=O)(=O)c2ccc(C)cc2)C[C@@H]2c3ccccc3N(S(=O)(=O)c3ccc(C)cc3)[C@H]12	/	5	17*	/	-2	/
COc1ccc(OC)c(NC(=O)c2ccc3c(=O)n(CCc4ccccc4)c(=S)[nH]c3c2)c1	217	12	15*	-4	1	8
Fc1ccccc1CNc1ccc(Cl)cc1	205	-6	-48	0	0	28
COc1cc(C=NNc2ccccc2)ccc1OC(=O)c1ccccc1	/	-11	/	/	/	/
CC1=NN(C(N)=S)C(=O)C1N=Nc1ccccc1 (stereo not drawn)	-4	-2	-13	70*	2	15
Cc1cc(C)cc(NS(=O)(=O)c2ccc3[nH]cc(C(=O)N4CCc5ccccc54)c(=O)c3c2)c1	-15	-7	13*	26	4	-19
CC(=O)OC(/C(O)=C(\C#N)c1nc2ccccc2[nH]1)c1ccccc1 (stereo not drawn)	3	9	1	49*	2	5
COc1ccccc1/C=N\Nc1ccccc1[N+](=O)[O-]	-2	-6	-2	79*	4	-3
O=C(Nc1cc(S(=O)(=O)Nc2ccccc2Cl)ccc1O)c1sc2cc(Cl)ccc2c1Cl	-10	-25	150*	4	-1	23
Nc1cc(N2CCCC2)c(Cl)cc1[N+](=O)[O-]	307*	-10	-3	-1	2	-3
Cn1cccc1C(=O)/C(C#N)=C/c1ccc(F)cc1	-1	-5	4	5	-1	0
CC1=Nn2c(nnc2-c2n[nH]c3c2CCC3)SC1	3	16	2	25	3	7
CC(OC(=O)CCc1nc2ccccc2c(=O)[nH]1)C(=O)NCc1ccc2c(c1)OCO2 (stereo not drawn)	-11	67*	4	2	2	7
Cc1ccc(CNC(=S)Nc2ccc(C)c([N+](=O)[O-])c2)cc1	3	-26	11*	4	7	-48
SMILES	SUMO Mot1 rescue	H9c2 protect	NR3A LBD binder	AHR activator	NTR1 ag	AI-2 QS modul
COc1ccccc1NC(=O)Nc1nnc(C(C)C)s1	-5	13	-3	60*	1	9
O=S1(=O)c2ccccc2OC(COCc2ccccc2)CN1Cc1ccccc1 (stereo not drawn)	/	-3	18*	/	0	/
CCCNC(=O)NC(=O)CSc1nc2ccccc2c(=O)n1Cc1ccncc1	-4	10	7	0	0	12
O=C(Nc1ccc2ccccc2c1)c1ccc(Br)o1	124	-9	10	/	1	-9
Cc1cccc(C(=O)N2CCCC(CCC(=O)N3CCN(c4ccccn4)CC3)C2)c1 (stereo not drawn)	-7	0	2	-3	-1	24
CC(=O)c1sc2nc(-c3cccs3)ccc2c1N	2	-4	22*	20	-1	6
O=C1[C@H]2[C@@H](c3ccccc3)N[C@]3(CCCN(CC4CCCCC4)C3=O)[C@H]2C(=O)N1Cc1ccccc1	/	3	/	/	/	/
COc1ccc(C(C)=O)c(OCC(=O)NCCC2=CCCCC2)c1	/	-8	/	/	/	/
Cc1onc(-c2c(F)cccc2Cl)c1C(=O)Nc1nc2ccccc2[nH]1	22	4	-5	48*	1	6
COc1ccc(C(=O)NCCc2nnc3ccc(SCC(=O)N4CCCCC4)nn23)cc1	138	3	-2	2	-1	21
COc1ccc2oc(=O)c(/C(C)=N/Nc3ccccc3)cc2c1	4	5	1	61*	-1	14
COc1ccc2[nH]c3c(=O)n4c(nc3c2c1)SCC4	-4	4	-2	11	0	11
COc1ccc(Br)cc1C(C[N+](=O)[O-])c1c(N)n(C)c(=O)n(C)c1=O (stereo not drawn)	330*	-2	2	0	2	/
CCC1Oc2ccccc2N(CC(=O)NC2CCCCC2C)C1=O (stereo not drawn)	-19	-3	15*	2	0	-1
CCOc1ccccc1OC(=O)CN1C(=O)c2ccccc2C1=O	-21	0	-1	0	1	15
COc1ccc(S(=O)(=O)NC(=O)C2(C)CCN2C(=O)C2CC2)cc1 (stereo not drawn)	/	0	/	/	/	/
CC1(C)C(=O)OC(c2ccccc2)C(C)(C)C1=O (stereo not drawn)	-25	-5	-2	-2	0	26
Brc1ccc(-n2cnc(-c3ccccc3)c2)cc1	31	-11	0	14	3	-35
COc1cccc2cc(-c3ccccc3)c(=O)oc12	88	1	2	20	0	7
Cc1ccc2nc(SCC(=O)N/N=C/c3ccco3)cc(C)c2c1	68	6	-3	5	4	16
CC(NC(=O)COC(=O)COc1cccc2c1OC(C)(C)C2)c1ccccc1 (stereo not drawn)	8	0	2	-1	0	8
Cc1ccc(SCC(=O)OCc2csc(CC(=O)Nc3ccccc3C)n2)cc1C	51	-2	0	1	-2	/
Cc1c(C)n(CCc2ccccc2)c2ncnc(NCCCO)c12	182	-7	-1	51*	0	-1
COc1ccc(S(=O)(=O)Nc2cccc3c2O[C@H](CN(C)S(=O)(=O)c2ccc(F)cc2)[C@H](C)CN([C@H](C)CO)C3=O)cc1	-8	13	10*	-1	-1	/
CN1CCc2c(sc(NC(=O)c3cc4cc([N+](=O)[O-])ccc4s3)c2C(N)=O)C1	/	/	/	/	/	18
